The values that follow come from PubChem BioAssay (NCATS).

Inconclusive results are not listed. A number with no mark means an inactive call. Calls of active or inactive are those of the source. The call rests on the fitted dose curve; in most records, active means well fitted cell-killing curve with a large enough effect; inconclusive means small, poorly fitted or top-dose-only effect, or effect the other way; inactive means no such curve, though single readings can be large or run the other way.
Potency means the concentration at half of the fitted maximal effect.

The assay in a line: Viability qHTS for spleen associated tyrosine kinase inhibitor (SYKi) drug resistant MV4-11 cells (AID 1963824). Further: nearly all actives have a fitted effect of over 35% in size. As to conditions: SYKi-resistant MV4-11 viability, CellTiter-Glo, 72 h; series mostly up to 45 µM; viability, % of control: at the top concentration. An outline of the steps:
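CellTiter-Glo luminescence, read 10 min after reagent addition, reports viability after a 72 hr compound exposure. Cells are an MV4-11 line made resistant to SYK inhibition, seeded at 500 per well onto compound-containing plates.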
Take `C=C1[C@@H](C2=CC(=O)OC2)CC[C@@]2(O)[C@@H]1CC1[C@H]2CC[C@@H]2C[C@@H](O[C@H]3O[C@@H](C)[C@@H](O[C@@H]4O[C@H](CO[C@@H]5O[C@H](CO)[C@@H](O)[C@H](O)[C@H]5O)[C@@H](O)[C@H](O)[C@H]4O)[C@H](OC)[C@H]3O)CC[C@]12C` (stereo not given in full): the Potency was 1.55 µM (active).
On the same count and under the same terms, as for `N#Cc1ccc(Nc2nc(-c3ccc(O)cc3O)cs2)cc1C(F)(F)F`, the figure is 4.61 µM (active).
`C=C[C@H]1[C@H](O[C@@H]2O[C@H](CO)[C@@H](O)[C@H](O)[C@H]2O)OC=C2C(=O)OCC[C@]21O`: the “viability, % of control” value was 75.4%.
The same measure, in the same setting: as for `CC1(C)CCC2(C(=O)OC3OCC(O)C(O)C3O)CCC3(C)C(=CCC4C5(C)CC(O)C(OC6OC(COC7OCC(O)C(O)C7O)C(O)C(O)C6O)C(C)(C)C5CCC43C)C2C1` (stereo not given), the figure is 78.5% [at 9.25 µM]; as for `CC1NC(=O)CNC(=O)C(C(C)C)NC(=O)C2CCCN2C(=O)C(C(C)C)NC(=O)C(Cc2c[nH]c3ccccc23)NC1=O` (stereo not given), 95.4% [at 17.3 µM].
Take `C=C1CCC2C(C)(C)C(O)CCC2(C)C1CCC(C)CCO` (stereo not given): the Potency was 12.8 µM (active).
Turning to `COc1ccc(C(=O)CC(=O)O)c2c1C=CC(C)(C)O2`, the “viability, % of control” value is 90.1%.
On the same count and under the same terms, as for `NC(=O)C(O[C@@H]1O[C@H](CO[C@@H]2O[C@H](CO)[C@@H](O)[C@H](O)[C@H]2O)[C@@H](O)[C@H](O)[C@H]1O)c1ccccc1` (stereo not given in full), the figure is 94.9% [at 17.3 µM].
As to `C=C1C(=O)O[C@@H]2[C@H]3C(C)=CC(=O)C3=C(C)[C@@H](OC(=O)/C(C)=C\C)[C@H](O)[C@@H]12`, the Potency was 1.43 µM (active).
For the molecule `CC(O)/C=C/C1(O)C(C)C(O)C(O[C@@H]2O[C@H](CO)[C@@H](O)[C@H](O)[C@H]2O)CC1(C)C` (stereo not given in full), the “viability, % of control” value was 3.4% [at 17.3 µM].
